Measured values reported in PubChem BioAssay (Tox21).
Values joined by “and” are separate entries in the source; they are usually repeats but may differ in a detail not shown here. Equal entries are not always repeated. Inconclusive results are not listed. Entries that show only a call come without a potency. Active and inactive are the calls of the source. Calls come from the whole dose curve; as a rule, active = well fitted inhibition curve with a large enough effect in the repeat runs; inconclusive = weak or mixed curves; inactive = no such curve, though single readings can be large or run the other way.

What follows are compounds tested against Cytochrome P450 2C9 (Homo sapiens) (UniProt P11712) (assay: Cytochrome P450 Family 2 Subfamily C Member 9 (CYP2C9) small molecule antagonists: luciferase reporter qHTS assay (AID 1671198)). Details: P450-Glo CYP2C9 enzyme assay, luciferin luminescence; series mostly up to 115 µM.
Cytochrome P450 2C9 (Homo sapiens), sequence (P11712 whole entry, looked up): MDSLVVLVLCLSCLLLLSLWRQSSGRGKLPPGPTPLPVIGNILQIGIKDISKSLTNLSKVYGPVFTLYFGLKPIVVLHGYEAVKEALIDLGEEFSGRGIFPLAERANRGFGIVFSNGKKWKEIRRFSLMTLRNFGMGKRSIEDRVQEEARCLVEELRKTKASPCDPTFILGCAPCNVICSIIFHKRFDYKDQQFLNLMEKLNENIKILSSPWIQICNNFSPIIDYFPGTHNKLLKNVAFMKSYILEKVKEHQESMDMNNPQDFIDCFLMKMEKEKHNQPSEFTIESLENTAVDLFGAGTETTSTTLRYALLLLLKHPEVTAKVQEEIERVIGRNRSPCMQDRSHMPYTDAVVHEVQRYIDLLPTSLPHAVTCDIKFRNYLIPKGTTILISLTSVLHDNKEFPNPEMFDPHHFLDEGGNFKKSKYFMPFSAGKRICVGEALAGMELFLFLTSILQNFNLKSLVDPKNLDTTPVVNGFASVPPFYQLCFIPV
How it was run: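 Enzyme-substrate mix preincubated with compound 10 min at room temperature; reaction started with NADPH regeneration solution, 1 h 37C. Luminescent luciferin product read after 20 min detection reagent.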
Note: nearly all actives have a fitted effect of over 50% in size.
Potency is the fitted concentration of half-maximal effect.

Compound | Potency | activity change, negative = inhibition
CCCCCCCCCCCCCCC1CO1 (stereo not given) | inactive | 
CC(=O)O[C@@H]1C(=O)O[C@@H]2[C@H]1OC(=O)[C@@H]2OC(C)=O | inactive | 
CC(C)(Oc1ccc(Cl)cc1)C(=O)OCCCOC(=O)C(C)(C)Oc1ccc(Cl)cc1 | 5.49 µM (active) | 
N#CCc1cccc(C(F)(F)F)c1 | inactive | 
CC(C)(C)c1ccc(S)cc1 | 31.7 µM (active) | 
O=C(O)c1cn(C2CC2)c2cc(Cl)c(F)cc2c1=O | inactive | 
Nc1nc(CC(=O)O)cs1 | inactive | 
CC(=O)/C=C/C1C(C)=CCCC1(C)C (stereo not given) | inactive | 
CC(C)c1cccc(C(C)C)c1NC(=O)NS(=O)(=O)c1cc(C(C)(C)O)co1 | 35.6 µM (active) | 
C1CCC2OC2C1 (stereo not given) | inactive | 
O=[N+]([O-])c1cccc(Cl)c1Cl | inactive | 
O=C(C(=O)c1ccc(Br)cc1)c1ccc(Br)cc1 |  | -0.879% [at 23.6 µM] (inactive)
COc1ccc(OC)c(OC)c1 | 22.4 µM (active) | 
C=CCCCCCC | inactive | 
O=C(/C=C/c1ccc(O)c(O)c1)O[C@@H]1C[C@](O)(C(=O)O)C[C@@H](O)[C@H]1O | inactive | 
CCc1nn(C2CCCCC2)c2cc(C3(C#N)CCC(C(=O)O)CC3)ccc12 (stereo not given) | 20 µM (active) | 
CCCCCCCCC(CO)CCCCCC (stereo not given) | 25.2 µM (active) | 
CC(C)CCCCCCOC(=O)c1ccc(C(=O)OCCCCCCC(C)C)c(C(=O)OCCCCCCC(C)C)c1 | 71 µM (active) | 
Cn1sccc1=O | 31.7 µM (active) and 35.6 µM (active) | 
CCCCCCCCCC(=O)OCC | inactive | 
CC1=CCC(C(C)C)C=C1 (stereo not given) | 50.2 µM (active) | 

Each compound was assayed against Cytochrome P450 1A2 (Homo sapiens) (UniProt P05177) (assay: Cytochrome P450 Family 1 Subfamily A Member 2 (CYP1A2) small molecule antagonists: luciferase reporter qHTS assay (AID 1671199)). Details: P450-Glo CYP1A2 enzyme, luciferin luminescence, 1 h; series mostly up to 115 µM.
Cytochrome P450 1A2 (Homo sapiens), sequence (P05177 whole entry, looked up): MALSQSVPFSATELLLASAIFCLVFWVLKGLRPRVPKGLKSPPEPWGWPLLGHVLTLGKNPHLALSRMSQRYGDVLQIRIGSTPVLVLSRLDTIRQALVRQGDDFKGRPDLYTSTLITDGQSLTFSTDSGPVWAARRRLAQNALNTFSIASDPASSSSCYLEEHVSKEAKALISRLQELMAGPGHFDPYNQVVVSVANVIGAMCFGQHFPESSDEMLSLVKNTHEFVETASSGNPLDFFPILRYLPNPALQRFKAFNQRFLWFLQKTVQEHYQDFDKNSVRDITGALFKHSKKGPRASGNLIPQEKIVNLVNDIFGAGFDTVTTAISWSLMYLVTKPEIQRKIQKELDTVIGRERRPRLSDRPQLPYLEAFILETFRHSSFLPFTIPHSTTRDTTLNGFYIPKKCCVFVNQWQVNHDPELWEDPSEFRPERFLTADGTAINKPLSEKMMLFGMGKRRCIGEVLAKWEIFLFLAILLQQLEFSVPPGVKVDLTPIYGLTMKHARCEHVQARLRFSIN
How it was run: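 Enzymatic CYP1A2 assay, human, luminescent: 10 min compound–enzyme–substrate preincubation, 1 h NADPH-dependent turnover, 20 min detection step, room temperature throughout. Reduced light indicates lower CYP1A2 activity.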

Compound | Potency
CCCCC(CC)(CO)CO | inactive
Nc1nc(CC(=O)O)cs1 | inactive
CC(=O)/C=C/C1C(C)=CCCC1(C)C (stereo not given) | inactive
CC(C)CCCC(C)CCO (stereo not given) | inactive
CCCCCCCCN(C)C | inactive
CC(C)CC=O | inactive
COc1ccc(OC)c(OC)c1 | 39.9 µM (active)
CC(=O)OCCc1ccccc1 | inactive
C=CCCCCCC | inactive
COc1ccc(C(C)=O)cc1 | 29.1 µM (active)
COC(Cc1ccccc1)OC | inactive
O=C(Cl)c1c(Cl)cccc1Cl | inactive
CCc1nn(C2CCCCC2)c2cc(C3(C#N)CCC(C(=O)O)CC3)ccc12 (stereo not given) | inactive
CC(=O)N(CC(=O)N(C)C)c1ccccc1 | inactive
Cc1cccc(OCCOc2cccc(C)c2)c1 | 8.45 µM (active)
CC(C)CCCCCCOC(=O)c1ccc(C(=O)OCCCCCCC(C)C)c(C(=O)OCCCCCCC(C)C)c1 | inactive
C[Si](C)O[Si](C)(C)O[Si](C)(C)O[Si](C)C | inactive
Cn1sccc1=O | 35.6 µM (active) and 31.7 µM (active)
C=C(C)C(=O)OCCN(C)C | inactive
O=C1c2cccc(O)c2C(=O)c2c(O)cc(CO)cc21 | 8.94 µM (active)
Cc1cccc(Oc2ccccc2)c1 | 34.7 µM (active)
CCOc1ccc(NC(=O)CC(C)=O)cc1 | 31.7 µM (active)
CC(CN)CCCN (stereo not given) | inactive
CC(C)(C)c1cc(CCC(=O)OCC(COC(=O)CCc2cc(C(C)(C)C)c(O)c(C(C)(C)C)c2)(COC(=O)CCc2cc(C(C)(C)C)c(O)c(C(C)(C)C)c2)COC(=O)CCc2cc(C(C)(C)C)c(O)c(C(C)(C)C)c2)cc(C(C)(C)C)c1O | 6.75 µM (active)
